# Assay results taken from PubChem BioAssay AID652234 (Broad Institute, 2013).
# Active and inactive are the calls of the source. How the calls were made is not given here.
# Biological target: Ubiquitin carboxyl-terminal hydrolase 9X (Homo sapiens) (UniProt Q93008)
# Assay: USP9X direct binding, late-stage follow-up, orthogonal assay, biophysical, surface plasmon resonance (AID 652234)
# Settings: Recombinant USP9X, SPR Biacore T200, RU; at 100 µM (top of the series)
# Ubiquitin carboxyl-terminal hydrolase 9X (Homo sapiens), sequence (Q93008 whole entry, looked up): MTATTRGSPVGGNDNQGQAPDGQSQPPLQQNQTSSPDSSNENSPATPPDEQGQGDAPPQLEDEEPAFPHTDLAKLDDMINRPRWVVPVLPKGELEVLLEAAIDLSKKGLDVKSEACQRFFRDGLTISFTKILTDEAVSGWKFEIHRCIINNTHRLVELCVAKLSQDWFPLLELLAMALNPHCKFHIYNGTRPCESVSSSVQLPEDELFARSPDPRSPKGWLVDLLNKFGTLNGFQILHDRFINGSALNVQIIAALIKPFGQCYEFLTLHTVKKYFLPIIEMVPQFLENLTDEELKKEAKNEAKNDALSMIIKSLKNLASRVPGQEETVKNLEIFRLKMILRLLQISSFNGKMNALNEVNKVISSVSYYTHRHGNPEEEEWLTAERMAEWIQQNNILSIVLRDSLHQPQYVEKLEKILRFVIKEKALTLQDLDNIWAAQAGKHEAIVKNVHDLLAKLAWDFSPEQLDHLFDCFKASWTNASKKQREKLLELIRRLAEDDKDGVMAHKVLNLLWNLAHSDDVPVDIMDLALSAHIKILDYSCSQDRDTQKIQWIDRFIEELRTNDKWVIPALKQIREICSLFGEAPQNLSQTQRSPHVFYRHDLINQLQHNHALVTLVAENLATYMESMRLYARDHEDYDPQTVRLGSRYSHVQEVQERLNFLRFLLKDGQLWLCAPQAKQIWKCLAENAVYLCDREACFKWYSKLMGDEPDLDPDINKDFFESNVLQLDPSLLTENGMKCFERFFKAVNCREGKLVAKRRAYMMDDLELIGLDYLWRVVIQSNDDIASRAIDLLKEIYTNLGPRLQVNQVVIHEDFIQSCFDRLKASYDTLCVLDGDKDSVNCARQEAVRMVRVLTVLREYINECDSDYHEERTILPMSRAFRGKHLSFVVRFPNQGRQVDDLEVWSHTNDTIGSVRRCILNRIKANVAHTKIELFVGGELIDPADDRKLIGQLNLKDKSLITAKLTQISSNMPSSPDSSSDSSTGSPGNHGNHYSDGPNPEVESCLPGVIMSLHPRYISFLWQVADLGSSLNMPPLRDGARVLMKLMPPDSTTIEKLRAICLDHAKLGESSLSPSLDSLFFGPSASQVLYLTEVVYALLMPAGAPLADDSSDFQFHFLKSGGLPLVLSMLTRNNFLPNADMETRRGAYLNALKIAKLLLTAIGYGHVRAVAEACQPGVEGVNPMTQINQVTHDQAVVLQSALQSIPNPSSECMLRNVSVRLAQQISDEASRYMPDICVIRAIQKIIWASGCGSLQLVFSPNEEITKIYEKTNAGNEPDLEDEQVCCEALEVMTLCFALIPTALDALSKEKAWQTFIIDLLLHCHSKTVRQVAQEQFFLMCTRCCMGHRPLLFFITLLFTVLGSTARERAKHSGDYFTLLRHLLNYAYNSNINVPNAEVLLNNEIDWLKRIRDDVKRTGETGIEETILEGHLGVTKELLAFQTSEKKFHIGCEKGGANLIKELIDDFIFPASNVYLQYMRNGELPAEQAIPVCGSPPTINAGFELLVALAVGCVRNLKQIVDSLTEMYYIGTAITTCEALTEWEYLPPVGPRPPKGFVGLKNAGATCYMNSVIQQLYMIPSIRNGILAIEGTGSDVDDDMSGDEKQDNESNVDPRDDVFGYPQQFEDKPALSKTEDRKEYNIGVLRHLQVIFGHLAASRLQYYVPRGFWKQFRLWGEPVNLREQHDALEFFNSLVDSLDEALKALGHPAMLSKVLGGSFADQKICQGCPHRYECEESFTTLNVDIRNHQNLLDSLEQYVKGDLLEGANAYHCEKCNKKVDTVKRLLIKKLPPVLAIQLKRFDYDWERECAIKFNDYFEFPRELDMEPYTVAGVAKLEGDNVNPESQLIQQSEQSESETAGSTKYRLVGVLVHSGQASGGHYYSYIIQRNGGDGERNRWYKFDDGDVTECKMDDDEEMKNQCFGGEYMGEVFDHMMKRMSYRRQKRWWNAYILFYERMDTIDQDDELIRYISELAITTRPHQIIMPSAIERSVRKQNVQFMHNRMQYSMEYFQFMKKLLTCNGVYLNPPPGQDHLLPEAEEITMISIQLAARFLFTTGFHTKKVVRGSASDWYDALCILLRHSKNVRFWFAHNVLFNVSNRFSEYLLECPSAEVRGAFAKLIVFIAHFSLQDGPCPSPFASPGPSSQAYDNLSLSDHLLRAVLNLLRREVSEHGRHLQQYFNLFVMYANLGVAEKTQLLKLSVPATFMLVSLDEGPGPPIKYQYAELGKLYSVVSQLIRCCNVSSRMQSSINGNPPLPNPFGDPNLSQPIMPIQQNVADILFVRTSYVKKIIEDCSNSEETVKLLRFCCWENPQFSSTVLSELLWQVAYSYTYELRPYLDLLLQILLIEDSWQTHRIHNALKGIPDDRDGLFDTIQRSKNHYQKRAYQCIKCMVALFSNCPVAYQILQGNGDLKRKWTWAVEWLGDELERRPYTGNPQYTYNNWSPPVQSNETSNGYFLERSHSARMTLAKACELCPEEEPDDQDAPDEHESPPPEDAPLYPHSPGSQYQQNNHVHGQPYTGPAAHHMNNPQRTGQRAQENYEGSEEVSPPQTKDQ
smiles,measurement,value
C[C@@H]1CN([C@@H](C)CO)C(=O)c2cccc(NC(=O)Nc3cccc4ccccc34)c2O[C@H]1CN(C)S(=O)(=O)c1ccc2c(c1)OCCO2,"binding signal (RU), higher = more binding",11.2 (active)
